Bioassay records: PubChem, Broad Institute
Not all results are given here.
aSyn UTR act: Activators via SNCA 5'UTR binding, MLPCN | actives 7.1% (n = 300,000) | alpha-synuclein 5'UTR reporter, activators screen | activity score, % (tested at 7.5 µM), hits read low; in the data active = activity score below about -60%
* marks the source's active call; other numbers are inactive results.

SMILES	aSyn UTR act
CCOc1ccccc1C(=O)Nc1ccc2nc3n(c(=O)c2c1)CCCCC3	-77*
CCN(CC(=O)Nc1ccc2c(c1)OCCO2)C(=O)/C=C/c1ccc(F)cc1	-70*
N#CC1=C(N)Oc2cc(N)ccc2C1c1cccc(Br)c1 (stereo not given)	119
Cc1cccc(NC(=O)c2sc3nc(N)c(C#N)cc3c2N)c1	-156*
O=C(NC(=S)Nc1ccccc1F)c1ccc(Br)o1	-66*
O=C(CNc1ccccc1OC(F)F)N1CCc2ccccc21	-289*
CCc1ccc(Nc2n[n+](-c3ccccc3)c(/C=C/c3ccccc3)s2)cc1	-169*
Cc1ccc2c(c1)=C(c1sc(N(C)c3ccc(O)cc3)nc1O)C(=O)N=2	-68*
CCOC(=O)c1sc2nc(NC(=O)C3CC3)sc2c1C	-201*
Cc1cccc(NC(=O)Nc2ccc([N+](=O)[O-])cc2)n1	-97*
COc1ccc(-c2nnc(-c3ccc(C)cc3)o2)cc1	-103*
COc1ccc(-c2nnc(SCc3ccccc3F)o2)cc1	-163*
COc1ccc(C2=NOC(CNC(=S)N3CCOCC3)C2)cc1 (stereo not given)	-132*
Cc1ccc(NC(=S)NNC(=O)c2nn(C)c(C)c2Cl)cc1	-276*
O=C(N/N=C(\c1ccccc1)c1ccccn1)c1ccccc1Cl	68
CCc1ccc(NC(=O)COc2ccc(F)cc2C(=O)c2cnn(-c3ccccc3)c2)cc1	-130*
O=c1oc2cc(Cl)ccc2n1CSc1nc2ccccc2s1	-165*
Cn1c(/C=C/c2ccc(Cl)cc2)c([N+](=O)[O-])c(=O)n(C)c1=O	-147*
O=C(O)c1ccccc1-c1ccc(/C=C2\SC(=O)N(c3ccccc3)C2=O)o1	-72*
O=C(Nc1ccc2nc(-c3ccco3)c(-c3ccco3)nc2c1)NC1CC1	-65*
CCc1ccc2oc(C(=O)Nc3cccnc3)c(C)c2c1	-220*
Cc1ccc(NC(=O)CNCc2ccccc2)c(Br)c1	-68*
Cc1cccc(NC(=O)Nc2ccc3c(c2)N(C)C(=O)CS3)n1	-83*
O=C(/C=C\c1ccco1)NC(=S)Nc1ccccc1O	-74*
Cc1cc(N/N=C/c2ccc(O)cc2O)nc(-n2nc(C)cc2C)n1	72
SMILES	aSyn UTR act
COc1ccc(NC(=S)NC(=O)/C=C/c2cccs2)cc1	-73*
CC1(C)Cc2c(sc(NC(=O)c3ccccc3)c2C(=O)O)CO1	-74*
Cc1nn(C)cc1CNC(=O)Nc1ccc(Cl)c(Cl)c1	-145*
COc1cccc2c1OCC(C(=O)Nc1nccs1)=C2	-122*
CCN(CC)S(=O)(=O)c1ccc2c(c1)C(=NO)c1cc(S(=O)(=O)N(CC)CC)ccc1-2	115
O=c1cc(Cl)[nH]c(=O)n1Cc1ccc(F)cc1	-87*
NC(=O)Cn1c(=O)n(Cc2ccco2)c(=O)c2c3c(sc21)CCCCC3	-80*
CN(C)C(=O)COc1ccc2cc(-c3ccccc3)c(=O)oc2c1	-91*
O=C(CNC(=O)c1ccccc1F)N/N=C/c1ccc2c(c1)OCO2	-98*
Cc1ccc(-c2cnn(-c3ccccc3)c2N)cc1	-69*
CCOC(=O)c1c(NC(=O)CSc2nc3ccccc3o2)sc(C(C)=O)c1C	-63*
Cc1cc(=O)[nH]c(N/N=C/c2ccc(-c3ccc(F)cc3)o2)n1	-70*
Cc1ccc(CSCC(=O)Nc2ccccc2F)cc1	-81*
COc1cc(NC(=O)COc2ccccc2Cl)ccc1NC(=O)c1cccs1	-113*
O=C(/C=C/Nc1ccc(F)cc1)c1cccs1	-115*
Cc1cnc(C(=O)Nc2ccc(C(C)C)cc2)cn1	-142*
O=C(O)CCCN1C(=O)/C(=C\c2ccco2)SC1=S	-141*
O=C(/C=C/c1cccs1)Nc1nc(-c2ccccc2)cs1	-246*
Oc1[nH]c2ccc(Br)cc2c1N=Nc1ccc(C(F)(F)F)cn1	-68*
CN(c1ccc(C(=O)Nc2ccccn2)cc1)S(=O)(=O)c1ccccc1	-133*
c1cnc2c(c1)ccc1cccnc12	85
Cc1ccc(CCC(=O)Nc2ccccc2F)s1	-91*
O=C(/C=C/c1ccc(Cl)cc1Cl)Nc1cccc(S(=O)(=O)NC2=NCCCCC2)c1	-67*
CC(=O)Nc1ccc(/C=C/c2ccc3c([N+](=O)[O-])cccc3n2)cc1	-164*
N#C/C(=C\c1ccc(N2CCCC2)c([N+](=O)[O-])c1)c1nc2ccccc2[nH]1	-80*
SMILES	aSyn UTR act
O=c1c2ccccc2nc2ccc(NCc3cccs3)nn12	-164*
CCN(CC)S(=O)(=O)c1ccc(Nc2nc3ccccc3n3nnnc23)cc1	-87*
COc1cc2ccccc2cc1C(=O)Nc1ccc(O)cc1	-138*
CC(C)(C)C(=O)Nc1ccc(NC(=O)c2ccco2)nc1	102
O=C(N/N=C/c1ccc(C(F)(F)F)cc1)c1ccc(O)cc1	-85*
c1ccc(-c2noc(C34CC5CC(CC(C5)C3)C4)n2)cc1	-69*
O=C(CCc1nnc(-c2ccccc2)o1)NC1CCCCC1	-66*
c1ccc(COc2ccc(Nc3ncnc4nc[nH]c34)cc2)cc1	-85*
O=C(NCCC1=CCCCC1)c1ccc([N+](=O)[O-])cc1	-147*
Cc1ccc(CNc2ccc3c(c2)ncn3C(C)(C)C)cc1	-97*
Cn1c2ccccc2c(=O)c2cc(C#Cc3ccsc3)ccc21	-187*
CCc1ccc(OC(=O)Nc2ccccc2)cc1	-159*
CCOC(=O)C1(Cc2ccccc2)CCCN(C(=O)C=C(C)C)C1 (stereo not given)	-137*
Cc1ccc(SCC(=O)Nc2cccc(-c3nnc(-c4ccco4)o3)c2)cc1	-144*
COc1cccc2cc(C(=O)NCc3ccccc3Cl)c(=O)oc12	-101*
CC(=O)COc1ccc2c(C)c(C)c(=O)oc2c1	-118*
Cc1ccc(-c2nc3ccccc3c(=O)o2)cc1	-84*
Cc1nc(NC(=O)c2cnccn2)ccc1Br	-101*
O=c1[nH]c(-c2ccco2)nc2sc3c(c12)CCCC3	-125*
CC(C)CSC1=NSC2=NC(=O)/C(=C\c3cccs3)C(=N)N12	-69*
C[C@@H](C(=O)Nc1ccc2c(c1)OCCO2)n1nnc2ccccc2c1=O	-89*
CCCC1CCC(c2ccc(OCC)cc2)=CC1=O (stereo not given)	-216*
CN=c1scc(-c2cccs2)n1/N=C/c1ccccc1O	103
CCCCC(=O)NC(c1ccc(Cl)cc1Cl)c1ccc2cccnc2c1O (stereo not given)	92
COc1ccc(/C=N/Nc2nc(C(=O)O)cs2)cc1	-78*
SMILES	aSyn UTR act
CN1CCN(c2nc(-c3ccc(Br)cc3)nnc2-c2ccccc2)CC1	-123*
CCn1nnc(NC(=O)c2cc3ccccc3o2)n1	-168*
CN(C)c1ccc(C(=O)OCc2ccccc2)cc1	-74*
O=S1(=O)N=C(Nc2ccc(N3CCOCC3)c(Cl)c2)c2ccccc21	-193*
C=CCN(C(=O)C1=NN(C2CCS(=O)(=O)C2)C(=O)CC1)c1nc(-c2ccc([N+](=O)[O-])cc2)cs1 (stereo not given)	-135*
CN(C)c1ccc(-n2cc3c(=O)n(C)c(=O)n(C)c3c2)cc1	-198*
Clc1ccccc1OCCn1nnc2ccccc21	-169*
CCOC(=O)c1cnc(-c2ccccc2)nc1N	-148*
C(=N\Nc1ccccn1)/c1ccc(N2CCOCC2)cc1	-182*
O=C(N/N=C/c1sc(N2CCOCC2)nc1-c1ccccc1)c1cccc(S(=O)(=O)N2CCOCC2)c1	87
CC(C)OC(=O)Cn1nnc2c(cnn2-c2ccccc2)c1=O	-98*
O=C(Nc1ccccc1)OCCCc1ccccc1	-119*
CCC1(C)N=C(c2ccc3c(c2)OCO3)CC(c2ccccc2O)N1 (stereo not given)	-286*
Cc1cccc(OCC(=O)Nc2cc(C)c(C)cc2O)c1	-112*
Oc1ccc(/C=C/c2ccc3ccccc3n2)cc1	90
